19 molecules from paper PMC13494018 can be followed below.

Values without a mark were called inactive. How the calls were made is not given here.

This experiment addresses CD276, Q5ZPR3.

Chain of CD276, Q5ZPR3 (Q5ZPR3 whole entry): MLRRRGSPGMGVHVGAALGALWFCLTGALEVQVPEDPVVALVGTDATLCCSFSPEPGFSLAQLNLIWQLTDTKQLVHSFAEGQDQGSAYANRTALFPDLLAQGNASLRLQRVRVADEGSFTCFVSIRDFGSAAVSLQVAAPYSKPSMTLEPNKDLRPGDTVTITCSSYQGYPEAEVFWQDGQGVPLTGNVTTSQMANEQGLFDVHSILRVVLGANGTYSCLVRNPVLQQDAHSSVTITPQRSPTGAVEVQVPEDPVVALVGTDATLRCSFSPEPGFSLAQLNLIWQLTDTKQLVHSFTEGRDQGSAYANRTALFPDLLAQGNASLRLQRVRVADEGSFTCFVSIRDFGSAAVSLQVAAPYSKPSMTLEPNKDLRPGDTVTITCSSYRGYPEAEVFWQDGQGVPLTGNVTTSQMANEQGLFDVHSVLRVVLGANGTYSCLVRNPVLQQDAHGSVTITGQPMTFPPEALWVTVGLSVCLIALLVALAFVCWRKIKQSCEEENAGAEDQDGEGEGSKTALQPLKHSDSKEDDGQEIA

B1: d1r8_design_ppi_233_dldesign_0_cycle1_af2pred (protein)
chain: GALEEAKEKKKEAEEIGKQALALAAQNPASRAQAGALQVELLKLSAEARRKAEEYKADPETREAAKAYEEAAKLASQKIVEVSQALV
As to B1, the “binding in a display sort” value is “not found”.

B2: d1r7_design_ppi_871_dldesign_0_cycle1_af2pred (protein)
chain: AAAAQTALRTAAAMYRSAAEMFEAGKTEDGLAAAKVAADVAANVPANKEFAAKTLKEITEAAKKDPAEAAKIAREAADYLDAQAAA
For B2, the “binding in a display sort” value is “not found”.

B3: d1r8_design_ppi_139_dldesign_0_cycle1_af2pred (protein)
chain: AMSVGELMEVAKAEGAAVNAAAAALAAKDPAKAAALLDAYRAKVNAIIAEMSRTAIASGDFEAAAAAAAAKIKAAAKETLAALKAIA
Turning to B3, the “binding in a display sort” value was “not found”.

B4: d1r8_design_ppi_23_dldesign_0_cycle0_af2pred (protein)
chain: MEELAEEYIEEARRYAEEAERLAEQAGEAARPLARAARRALELAEENREDLELVKGQAEAARVFLEAARSRLEQLA
On to B4, for which the “binding in a display sort” value was “not found”.

B5: d1r7_design_ppi_941_dldesign_0_cycle1_af2pred (protein)
chain: AADRAAAAAALGAAVEAYSELVKLAKEAIEKHGPKVAPEMEKLIAEAQKALAAAAKAAIAGDAKAAKAAAEKIKKLKEEAKKLLEE
Take B5: the “binding in a display sort” value is “not found”.

B6: d1r7_design_ppi_873_dldesign_0_cycle1_af2pred (protein)
chain: SESIENQKKASEAMSEAIEAMAKAGFPISERNEVGKLGIEAMRLFQKSPEDPAALEEGKKKLAEVEKRLKEAKAA
On to B6, for which the “binding in a display sort” value is “not found”.

B7: d1r8_design_ppi_218_dldesign_0_cycle1_af2pred (protein)
chain: PTPEELAAAYREVRELAERAVAGTPEEAKRYAERIAELVARAEERFGPGAGVLLRNVALAVARANPVAYEYVRAAL
B7: the “binding in a display sort” value was “not found”.

B8: d1r7_design_ppi_889_dldesign_0_cycle1_af2pred (protein)
chain: SEELDRAGAQTLAEIVGKQAKKVAKAAKELSKEKGGELTPLAEKAEEAAKKAIKLAEEGASAEEIYKAAQEAQDLRLKAKAALKAAKA
With B8, the “binding in a display sort” value is “not found”.

B9: d1r8_design_ppi_128_dldesign_0_cycle0_af2pred (protein)
chain: EEEVKKAKEEAEKAIEEARETERRYFAEAGRNPANALAYLQAGLEELEKIAKELERKGEEEGGEAGKVYKEAAREIKERRERIAAALS
For the molecule B9, the “binding in a display sort” value is “not found”.

B10: d1r8_design_ppi_82_dldesign_0_cycle1_af2pred (protein)
chain: AAAAAKTAAKNVLKAVENFSKNAAAAGKASTPEEAARKLAEIEKFGEAGIAVAAADPEIAKKVKEVVDKAIAELKKAAA
Regarding B10, the “binding in a display sort” value is “not found”.

B11: d1r8_design_ppi_140_dldesign_0_cycle0_af2pred (protein)
chain: DVAAMKKEVEELKKKVEEVAKKAAESPEAQPYVNQAKGNAKSAELAAEGGDVALAKRFLKLAEEAMKKAEALI
Turning to B11, the “binding in a display sort” value was “not found”.

B12: d1r8_design_ppi_80_dldesign_0_cycle0_af2pred (protein)
chain: AAAEAAAALAAARAALAAVRETLARAERGEATREEAGAAINAGMRTIAALNAVAARIPAAKAEFDALAGEILDAIRALAAAVR
B12: the “binding in a display sort” value is “not found”.

B13: d1r7_design_ppi_941_dldesign_0_cycle0_af2pred (protein)
chain: AAAAAEAAEYLGKAVEYHKELEEAARRAIEKFGPEVEEEMEELLREAREALAKASQAAIAGDAEKTKEEMEKIKKIRERAKELLEK
B13: the “binding in a display sort” value was “not found”.

B14: d1r8_design_ppi_87_dldesign_0_cycle1_af2pred (protein)
chain: NPLLEEARRAIEEAAKLVKTGTPEEAREALKRAAHELLRLAARSTDQAVAQKLITAAELVAKAAELVLTNPEEALKLVEEAL
Consider B14, for which the “binding in a display sort” value was “not found”.

B15: d1r8_design_ppi_150_dldesign_0_cycle1_af2pred (protein)
chain: SQAALVAAKGALALAKGIKAHVESNPNLPLEELEKLKEQLKTAEEMAKAAEKEAKKAGDKEVLEAAKKALEAIKEAKKALEEAIKKAK
Consider B15, for which the “binding in a display sort” value was “not found”.

B16: d1r8_design_ppi_233_dldesign_0_cycle0_af2pred (protein)
chain: DDLEEARELLEEARRLGEQALALVAQNPAARAEGGALMLELLKLQAEARRRAAEYEADPEKAEAAEAYREAAELASQLVRQISQAAV
Take B16: the “binding in a display sort” value is “not found”.

B17: d1r7_design_ppi_937_dldesign_0_cycle1_af2pred (protein)
chain: GAAAEAAEREAKAALLKEVGAAAARMAPENPRLAAAGALGAARGLAALGYAEEGKAVLEETAAALPDPEEAARLRAAAAAL
In the case of B17, the “binding in a display sort” value is “binds (active)”.

B18: d1r7_design_ppi_869_dldesign_0_cycle0_af2pred (protein)
chain: GIGDELAKGEEYYRKSIELAKEGNKEEAKKYLEEAEAHYAAAAAAAEAQGNTALAAALRARAKARKEEAEKLIK
Take B18: the “binding in a display sort” value is “not found”.

B19: d1r8_design_ppi_185_dldesign_0_cycle1_af2pred (protein)
chain: AAQAKALAAEADKLTEKARKLAKEGGDKEEVSKLLAEAAEKYAAAAEADPSTAFEYNARANLARFASQQNLEQAAKVAEAI
B19: the “binding in a display sort” value was “not found”.
